# Measurements from article PMC7862700, “An all-to-all approach to the identification of sequence-specific readers for epigenetic DNA modifications on cytosine”.
# How the values were obtained:
# Experiment in all cases: DAPPL (digital affinity profiling via proximity ligation, sequencing); 10 mM Tris-HCl pH 7.5, 50 mM NaCl, 1 mM DTT, 4% glycerol, room temperature, 30 min; GST-TFs on glutathione beads, 16-mer random dsDNA library, 0.1% formaldehyde crosslink after washing; high values mean tight binding
# FLI1 = molecular target: T1, FLI1 (Homo sapiens, UniProt Q01543 1-452); conditions: protein: recombinant; tags: N-terminal GST; dsDNA, one strand shown
# T1 sequence: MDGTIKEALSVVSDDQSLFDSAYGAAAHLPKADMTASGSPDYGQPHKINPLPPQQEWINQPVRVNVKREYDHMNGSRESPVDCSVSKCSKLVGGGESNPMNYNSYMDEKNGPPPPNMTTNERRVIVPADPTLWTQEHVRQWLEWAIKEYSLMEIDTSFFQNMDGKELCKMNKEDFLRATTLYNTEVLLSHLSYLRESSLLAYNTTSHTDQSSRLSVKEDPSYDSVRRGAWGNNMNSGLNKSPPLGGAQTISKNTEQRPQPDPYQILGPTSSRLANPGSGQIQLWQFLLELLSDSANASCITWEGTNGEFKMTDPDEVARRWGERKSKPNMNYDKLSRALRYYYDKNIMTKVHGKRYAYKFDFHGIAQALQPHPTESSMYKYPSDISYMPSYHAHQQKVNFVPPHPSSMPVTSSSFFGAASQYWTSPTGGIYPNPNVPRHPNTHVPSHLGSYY
# Outline: (§1)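 Sequencing on an Illumina NextSeq500 followed washing, crosslinking with 0.1% formaldehyde, proximity ligation (BsaI/T4 ligase, 1 h, 37 °C) and PCR amplification of pools that had been incubated for 30 min at room temperature with 200 nmole of a random double-stranded 16-mer DNA library in Tris/NaCl/DTT/glycerol buffer. Each pool held DNA-barcoded human transcription factors, expressed in yeast as GST fusions and captured on glutathione beads, plus a tag-only sample. Binding signal is a hexamer's read frequency for a factor divided by its frequency in the tag-only sample.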
# ELK1 = molecular target: T2, ELK1 (Homo sapiens, UniProt P19419 1-428); conditions: protein: recombinant; tags: N-terminal GST; dsDNA, one strand shown
# T2 sequence: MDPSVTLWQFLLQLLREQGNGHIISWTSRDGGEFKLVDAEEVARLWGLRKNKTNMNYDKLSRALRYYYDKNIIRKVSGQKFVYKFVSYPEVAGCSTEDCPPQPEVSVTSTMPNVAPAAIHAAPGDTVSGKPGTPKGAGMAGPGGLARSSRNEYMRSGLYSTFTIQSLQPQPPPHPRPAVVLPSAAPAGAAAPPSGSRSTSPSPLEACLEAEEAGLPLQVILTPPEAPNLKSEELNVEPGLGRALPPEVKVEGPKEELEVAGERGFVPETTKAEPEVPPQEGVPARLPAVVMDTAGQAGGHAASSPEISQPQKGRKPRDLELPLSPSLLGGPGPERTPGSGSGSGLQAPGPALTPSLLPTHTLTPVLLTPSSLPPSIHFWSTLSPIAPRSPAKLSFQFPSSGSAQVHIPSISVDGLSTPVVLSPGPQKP
# Outline: as §1
# GABPA = molecular target: T3, GABPA (Homo sapiens, UniProt Q06546 1-454); conditions: protein: recombinant; tags: N-terminal GST; dsDNA, one strand shown
# T3 sequence: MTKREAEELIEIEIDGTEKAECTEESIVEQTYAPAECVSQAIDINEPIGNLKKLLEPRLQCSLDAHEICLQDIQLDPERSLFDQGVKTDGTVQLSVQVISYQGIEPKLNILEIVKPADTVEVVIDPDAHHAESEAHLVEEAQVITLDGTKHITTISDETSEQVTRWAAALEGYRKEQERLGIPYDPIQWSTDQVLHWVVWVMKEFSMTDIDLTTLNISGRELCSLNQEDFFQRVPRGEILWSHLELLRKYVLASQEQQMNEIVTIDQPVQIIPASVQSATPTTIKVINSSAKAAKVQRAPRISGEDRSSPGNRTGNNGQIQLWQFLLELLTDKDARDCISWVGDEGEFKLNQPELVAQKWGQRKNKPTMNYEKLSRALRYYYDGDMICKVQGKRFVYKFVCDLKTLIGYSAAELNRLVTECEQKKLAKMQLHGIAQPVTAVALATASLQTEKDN
# Outline: as §1
# ERG = molecular target: T4, ERG (Homo sapiens, UniProt P11308 1-479); conditions: protein: recombinant; tags: N-terminal GST; dsDNA, one strand shown
# T4 sequence: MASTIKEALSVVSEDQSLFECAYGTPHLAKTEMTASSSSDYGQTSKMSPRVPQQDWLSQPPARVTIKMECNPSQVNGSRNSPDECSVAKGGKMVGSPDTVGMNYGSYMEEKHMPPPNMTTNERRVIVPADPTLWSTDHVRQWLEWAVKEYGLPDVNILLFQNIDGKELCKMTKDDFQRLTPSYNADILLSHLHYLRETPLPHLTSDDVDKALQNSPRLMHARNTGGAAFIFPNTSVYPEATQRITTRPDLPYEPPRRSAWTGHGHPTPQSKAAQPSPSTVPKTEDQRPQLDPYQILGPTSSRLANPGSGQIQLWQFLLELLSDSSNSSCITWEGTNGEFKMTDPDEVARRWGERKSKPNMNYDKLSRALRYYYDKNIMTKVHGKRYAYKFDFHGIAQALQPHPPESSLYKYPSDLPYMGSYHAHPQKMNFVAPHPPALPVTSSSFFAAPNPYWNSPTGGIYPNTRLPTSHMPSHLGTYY
# Outline: as §1
# ELF1 = ELF1 (Homo sapiens, UniProt P32519 1-619); conditions: protein: recombinant; tags: N-terminal GST; dsDNA, one strand shown
# Outline: as §1
# EHF = molecular target: T5, EHF (Homo sapiens, UniProt Q9NZC4 1-300); conditions: protein: recombinant; tags: N-terminal GST; dsDNA, one strand shown
# T5 sequence: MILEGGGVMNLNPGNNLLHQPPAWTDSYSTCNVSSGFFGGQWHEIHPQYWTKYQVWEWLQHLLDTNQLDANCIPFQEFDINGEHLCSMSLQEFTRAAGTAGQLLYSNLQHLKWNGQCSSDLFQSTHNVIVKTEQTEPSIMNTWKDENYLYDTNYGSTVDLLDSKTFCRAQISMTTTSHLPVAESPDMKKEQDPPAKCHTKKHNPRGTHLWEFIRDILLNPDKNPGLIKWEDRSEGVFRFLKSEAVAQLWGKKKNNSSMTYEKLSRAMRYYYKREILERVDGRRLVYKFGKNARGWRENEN
# Outline: as §1
# SPI1 = SPI1 (Homo sapiens, UniProt P17947 1-270); conditions: protein: recombinant; tags: N-terminal GST; dsDNA, one strand shown
# Outline: as §1
# SPIB = SPIB (Homo sapiens, UniProt Q01892 1-262); conditions: protein: recombinant; tags: N-terminal GST; dsDNA, one strand shown
# Outline: as §1
# ELK3 = molecular target: T6, ELK3 (Homo sapiens, UniProt P41970 1-407); conditions: protein: recombinant; tags: N-terminal GST; dsDNA, one strand shown
# T6 sequence: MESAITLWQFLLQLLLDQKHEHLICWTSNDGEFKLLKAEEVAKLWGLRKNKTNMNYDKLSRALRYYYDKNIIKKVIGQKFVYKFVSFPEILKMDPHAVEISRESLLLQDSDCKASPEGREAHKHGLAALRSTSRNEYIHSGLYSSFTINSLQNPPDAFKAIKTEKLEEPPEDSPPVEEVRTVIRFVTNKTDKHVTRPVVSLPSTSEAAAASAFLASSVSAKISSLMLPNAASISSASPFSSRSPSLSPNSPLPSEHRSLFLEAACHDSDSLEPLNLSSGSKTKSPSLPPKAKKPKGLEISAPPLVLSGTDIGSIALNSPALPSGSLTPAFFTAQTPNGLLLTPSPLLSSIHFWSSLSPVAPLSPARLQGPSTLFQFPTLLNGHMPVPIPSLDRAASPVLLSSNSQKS
# Outline: as §1
# FEV = molecular target: T7, FEV (Homo sapiens, UniProt Q99581 1-238); conditions: protein: recombinant; tags: N-terminal GST; dsDNA, one strand shown
# T7 sequence: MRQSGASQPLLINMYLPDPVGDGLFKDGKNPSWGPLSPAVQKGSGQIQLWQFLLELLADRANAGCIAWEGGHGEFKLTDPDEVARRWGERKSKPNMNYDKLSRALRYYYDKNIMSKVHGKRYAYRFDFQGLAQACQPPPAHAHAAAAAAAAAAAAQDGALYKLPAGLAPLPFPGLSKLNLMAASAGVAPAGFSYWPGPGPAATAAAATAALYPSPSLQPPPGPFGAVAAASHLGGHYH
# Outline: as §1
# ETV5 = ETV5 (Homo sapiens, UniProt P41161 1-510); conditions: protein: recombinant; tags: N-terminal GST; dsDNA, one strand shown
# Outline: as §1
# HSF1 = HSF1 (Homo sapiens, UniProt Q00613 1-529); conditions: protein: recombinant; tags: N-terminal GST; chain copies: 3; dsDNA, one strand shown
# Outline: as §1
# SPIC = molecular target: T8, SPIC (Homo sapiens, UniProt Q8N5J4 1-248); conditions: protein: recombinant; tags: N-terminal GST; dsDNA, one strand shown
# T8 sequence: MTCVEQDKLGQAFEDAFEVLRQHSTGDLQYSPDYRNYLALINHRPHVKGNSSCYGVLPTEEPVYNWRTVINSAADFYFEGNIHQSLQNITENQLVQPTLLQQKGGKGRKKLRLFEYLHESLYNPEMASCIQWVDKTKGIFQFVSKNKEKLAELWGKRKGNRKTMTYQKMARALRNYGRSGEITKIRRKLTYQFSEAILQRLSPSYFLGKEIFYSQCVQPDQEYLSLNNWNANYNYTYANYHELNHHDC
# Outline: as §1
# ELF4 = ELF4 (Homo sapiens, UniProt Q99607 1-663); conditions: protein: recombinant; tags: N-terminal GST; dsDNA, one strand shown
# Outline: as §1
# ELK4 = molecular target: T9, ELK4 (Homo sapiens, UniProt P28324-2 1-405); conditions: protein: recombinant; tags: N-terminal GST; dsDNA, one strand shown
# T9 sequence: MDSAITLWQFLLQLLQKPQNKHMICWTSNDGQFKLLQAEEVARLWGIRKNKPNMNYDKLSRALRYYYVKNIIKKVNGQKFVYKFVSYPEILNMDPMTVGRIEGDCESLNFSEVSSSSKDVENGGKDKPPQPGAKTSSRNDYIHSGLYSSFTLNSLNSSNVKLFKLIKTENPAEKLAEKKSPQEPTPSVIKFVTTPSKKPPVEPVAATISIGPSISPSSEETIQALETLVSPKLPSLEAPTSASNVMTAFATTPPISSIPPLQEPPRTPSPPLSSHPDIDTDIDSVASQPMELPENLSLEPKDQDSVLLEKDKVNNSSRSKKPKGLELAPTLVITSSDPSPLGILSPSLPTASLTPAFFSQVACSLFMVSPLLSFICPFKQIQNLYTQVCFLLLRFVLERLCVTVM
# Outline: as §1
# ETV2 = molecular target: T10, ETV2 (Homo sapiens, UniProt O00321 1-342); conditions: protein: recombinant; tags: N-terminal GST; dsDNA, one strand shown
# T10 sequence: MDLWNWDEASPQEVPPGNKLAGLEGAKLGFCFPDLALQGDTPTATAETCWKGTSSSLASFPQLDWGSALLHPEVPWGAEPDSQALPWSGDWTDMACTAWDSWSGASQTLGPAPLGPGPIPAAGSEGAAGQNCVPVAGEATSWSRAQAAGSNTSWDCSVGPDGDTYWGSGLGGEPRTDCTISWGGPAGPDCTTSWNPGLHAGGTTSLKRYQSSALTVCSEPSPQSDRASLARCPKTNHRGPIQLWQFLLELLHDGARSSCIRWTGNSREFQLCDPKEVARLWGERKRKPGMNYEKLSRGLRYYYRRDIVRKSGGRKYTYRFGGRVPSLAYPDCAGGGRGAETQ
# Outline: as §1
# ELF3 = molecular target: T11, ELF3 (Homo sapiens, UniProt P78545 1-371); conditions: protein: recombinant; tags: N-terminal GST; dsDNA, one strand shown
# T11 sequence: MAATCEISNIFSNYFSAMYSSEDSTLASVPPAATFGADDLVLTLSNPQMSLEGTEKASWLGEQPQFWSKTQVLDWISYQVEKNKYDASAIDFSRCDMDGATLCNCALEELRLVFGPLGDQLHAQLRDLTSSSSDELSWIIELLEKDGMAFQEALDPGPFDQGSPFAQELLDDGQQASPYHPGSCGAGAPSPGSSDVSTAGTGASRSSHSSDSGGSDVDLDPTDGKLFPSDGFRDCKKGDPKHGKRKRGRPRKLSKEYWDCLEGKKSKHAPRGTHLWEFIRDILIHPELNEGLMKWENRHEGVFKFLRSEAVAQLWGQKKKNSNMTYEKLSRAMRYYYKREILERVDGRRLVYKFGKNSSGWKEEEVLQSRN
# Outline: as §1
# CRX = CRX (Homo sapiens, UniProt O43186 1-299); conditions: protein: recombinant; tags: N-terminal GST; dsDNA, one strand shown
# Outline: as §1
# ETV1 = ETV1 (Homo sapiens, UniProt P50549 1-477); conditions: protein: recombinant; tags: N-terminal GST; dsDNA, one strand shown
# Outline: as §1
# Chain of ELF4 (Q99607 whole entry): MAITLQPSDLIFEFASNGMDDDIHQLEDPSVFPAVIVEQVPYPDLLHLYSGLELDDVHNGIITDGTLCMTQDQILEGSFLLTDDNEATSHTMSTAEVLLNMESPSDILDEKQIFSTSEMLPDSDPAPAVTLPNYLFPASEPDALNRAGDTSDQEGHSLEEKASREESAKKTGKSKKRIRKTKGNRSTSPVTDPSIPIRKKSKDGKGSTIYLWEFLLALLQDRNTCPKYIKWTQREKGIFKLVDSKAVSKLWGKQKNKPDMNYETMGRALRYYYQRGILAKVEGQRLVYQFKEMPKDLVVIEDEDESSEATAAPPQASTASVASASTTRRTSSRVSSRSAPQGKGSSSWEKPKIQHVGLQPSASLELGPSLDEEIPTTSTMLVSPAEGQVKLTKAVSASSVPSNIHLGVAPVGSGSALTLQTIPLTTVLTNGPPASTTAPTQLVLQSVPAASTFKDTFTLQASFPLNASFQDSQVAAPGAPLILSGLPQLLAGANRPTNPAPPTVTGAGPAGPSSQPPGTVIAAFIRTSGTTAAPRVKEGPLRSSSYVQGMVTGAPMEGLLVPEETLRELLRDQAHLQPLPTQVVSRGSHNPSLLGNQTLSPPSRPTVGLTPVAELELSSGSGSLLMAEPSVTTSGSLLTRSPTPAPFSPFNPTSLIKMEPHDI
# Chain of HSF1 (Q00613 whole entry): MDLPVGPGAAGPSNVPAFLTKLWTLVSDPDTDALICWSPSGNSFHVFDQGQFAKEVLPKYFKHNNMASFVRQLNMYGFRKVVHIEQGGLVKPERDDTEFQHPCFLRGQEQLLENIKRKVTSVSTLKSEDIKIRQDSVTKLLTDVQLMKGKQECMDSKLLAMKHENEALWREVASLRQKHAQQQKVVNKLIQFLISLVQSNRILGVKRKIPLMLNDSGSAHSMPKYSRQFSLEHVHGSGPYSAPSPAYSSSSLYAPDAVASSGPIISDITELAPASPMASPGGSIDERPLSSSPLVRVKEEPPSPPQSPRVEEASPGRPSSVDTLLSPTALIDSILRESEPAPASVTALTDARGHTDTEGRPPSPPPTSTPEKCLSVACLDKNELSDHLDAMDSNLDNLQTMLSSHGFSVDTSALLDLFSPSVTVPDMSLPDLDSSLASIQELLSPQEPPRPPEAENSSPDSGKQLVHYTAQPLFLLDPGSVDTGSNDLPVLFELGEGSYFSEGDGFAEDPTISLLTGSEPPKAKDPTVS
# Chain of ELF1 (P32519 whole entry): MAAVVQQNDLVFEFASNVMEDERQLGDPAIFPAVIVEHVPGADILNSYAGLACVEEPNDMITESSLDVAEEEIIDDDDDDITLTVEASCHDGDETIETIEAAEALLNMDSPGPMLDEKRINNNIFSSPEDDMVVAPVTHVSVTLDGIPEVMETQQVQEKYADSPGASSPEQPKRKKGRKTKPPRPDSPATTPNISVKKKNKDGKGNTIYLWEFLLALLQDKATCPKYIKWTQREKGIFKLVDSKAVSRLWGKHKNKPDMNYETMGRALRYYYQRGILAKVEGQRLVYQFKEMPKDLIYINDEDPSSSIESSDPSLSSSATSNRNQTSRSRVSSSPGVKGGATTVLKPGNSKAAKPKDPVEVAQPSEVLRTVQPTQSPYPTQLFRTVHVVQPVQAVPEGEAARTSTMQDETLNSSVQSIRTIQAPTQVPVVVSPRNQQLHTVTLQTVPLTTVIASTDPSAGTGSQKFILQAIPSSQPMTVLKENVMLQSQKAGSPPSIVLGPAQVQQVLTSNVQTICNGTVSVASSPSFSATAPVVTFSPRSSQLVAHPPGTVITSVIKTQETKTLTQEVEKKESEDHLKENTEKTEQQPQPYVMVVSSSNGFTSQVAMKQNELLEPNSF
# Chain of ETV5 (P41161 whole entry): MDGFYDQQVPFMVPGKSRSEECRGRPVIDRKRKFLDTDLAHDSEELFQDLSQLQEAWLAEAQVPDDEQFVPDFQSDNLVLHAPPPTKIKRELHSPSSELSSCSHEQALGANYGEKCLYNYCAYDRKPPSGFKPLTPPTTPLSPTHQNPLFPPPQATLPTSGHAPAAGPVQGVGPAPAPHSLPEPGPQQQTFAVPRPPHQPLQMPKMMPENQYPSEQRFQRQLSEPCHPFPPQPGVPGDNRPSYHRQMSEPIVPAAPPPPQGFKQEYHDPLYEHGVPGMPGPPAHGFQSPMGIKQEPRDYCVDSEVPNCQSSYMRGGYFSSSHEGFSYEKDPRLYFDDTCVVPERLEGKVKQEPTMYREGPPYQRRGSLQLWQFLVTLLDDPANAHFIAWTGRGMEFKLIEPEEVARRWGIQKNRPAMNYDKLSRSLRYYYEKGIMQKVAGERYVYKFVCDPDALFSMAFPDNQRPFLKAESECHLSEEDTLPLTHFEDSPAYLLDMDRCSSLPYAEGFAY
# Chain of ETV1 (P50549 whole entry): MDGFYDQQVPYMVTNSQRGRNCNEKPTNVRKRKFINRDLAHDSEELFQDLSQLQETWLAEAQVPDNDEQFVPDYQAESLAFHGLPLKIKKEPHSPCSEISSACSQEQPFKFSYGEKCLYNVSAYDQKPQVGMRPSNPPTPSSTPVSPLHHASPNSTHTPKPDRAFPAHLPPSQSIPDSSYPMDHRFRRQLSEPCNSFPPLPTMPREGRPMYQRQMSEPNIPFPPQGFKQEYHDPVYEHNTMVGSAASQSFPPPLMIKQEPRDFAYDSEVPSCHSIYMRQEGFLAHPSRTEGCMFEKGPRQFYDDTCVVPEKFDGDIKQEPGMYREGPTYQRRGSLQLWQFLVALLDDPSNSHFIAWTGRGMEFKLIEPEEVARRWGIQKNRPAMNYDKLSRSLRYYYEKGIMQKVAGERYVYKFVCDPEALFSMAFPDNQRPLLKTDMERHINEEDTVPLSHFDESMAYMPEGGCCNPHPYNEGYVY
# Chain of SPIB (Q01892 whole entry): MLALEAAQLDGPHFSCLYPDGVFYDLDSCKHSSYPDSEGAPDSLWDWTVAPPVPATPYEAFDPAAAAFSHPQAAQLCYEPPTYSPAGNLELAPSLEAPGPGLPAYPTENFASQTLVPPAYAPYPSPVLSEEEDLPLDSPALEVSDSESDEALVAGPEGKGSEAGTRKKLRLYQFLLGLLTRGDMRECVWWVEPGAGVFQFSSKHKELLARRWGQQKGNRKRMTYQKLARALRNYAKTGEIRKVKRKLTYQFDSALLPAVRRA
# Chain of CRX (O43186 whole entry): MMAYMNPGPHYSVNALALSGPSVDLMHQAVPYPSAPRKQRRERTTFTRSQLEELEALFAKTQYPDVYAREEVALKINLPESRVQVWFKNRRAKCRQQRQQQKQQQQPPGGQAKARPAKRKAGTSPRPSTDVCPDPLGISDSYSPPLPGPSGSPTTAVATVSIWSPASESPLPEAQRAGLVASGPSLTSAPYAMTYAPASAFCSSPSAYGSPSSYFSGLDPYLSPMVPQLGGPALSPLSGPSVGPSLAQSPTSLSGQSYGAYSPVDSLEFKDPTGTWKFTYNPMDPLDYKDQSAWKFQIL
sequence,measurement,setting,value
AACAAT,binding signal,FLI1,"1.31 fold enrichment (6-mer frequency, TF over GST control)"
same,binding signal,ELK1,"1.29 fold enrichment (6-mer frequency, TF over GST control)"
same,binding signal,GABPA,"1.32 fold enrichment (6-mer frequency, TF over GST control)"
same,binding signal,ERG,"1.28 fold enrichment (6-mer frequency, TF over GST control)"
same,binding signal,ELF1,"1.29 fold enrichment (6-mer frequency, TF over GST control)"
same,binding signal,EHF,"1.26 fold enrichment (6-mer frequency, TF over GST control)"
same,binding signal,SPI1,"1.32 fold enrichment (6-mer frequency, TF over GST control)"
same,binding signal,SPIB,"1.29 fold enrichment (6-mer frequency, TF over GST control)"
same,binding signal,ELK3,"1.32 fold enrichment (6-mer frequency, TF over GST control)"
same,binding signal,FEV,"1.29 fold enrichment (6-mer frequency, TF over GST control)"
same,binding signal,ETV5,"1.29 fold enrichment (6-mer frequency, TF over GST control)"
same,binding signal,HSF1,"1.48 fold enrichment (6-mer frequency, TF over GST control)"
same,binding signal,SPIC,"1.26 fold enrichment (6-mer frequency, TF over GST control)"
same,binding signal,ELF4,"1.32 fold enrichment (6-mer frequency, TF over GST control)"
same,binding signal,ELK4,"1.27 fold enrichment (6-mer frequency, TF over GST control)"
same,binding signal,ETV2,"1.31 fold enrichment (6-mer frequency, TF over GST control)"
same,binding signal,ELF3,"1.56 fold enrichment (6-mer frequency, TF over GST control)"
same,binding signal,CRX,"1.24 fold enrichment (6-mer frequency, TF over GST control)"
same,binding signal,ETV1,"1.36 fold enrichment (6-mer frequency, TF over GST control)"
